Compound activity: PubChem, Broad Institute
Most compounds without a hit are left out; they make up all but 2.8% or so of the library.
SIRT5 block – blocks human SIRT5 desuccinylation of peptide; Q9NXA8; Purified SirT5, succinyl-peptide AMC, trypsin-coupled fluorescence; inhibition, % at 15 µM; 1.1% of 330,000 active; AID 652115; in the data active means inhibition above about 15%
Target sequence (Q9NXA8 whole entry, looked up): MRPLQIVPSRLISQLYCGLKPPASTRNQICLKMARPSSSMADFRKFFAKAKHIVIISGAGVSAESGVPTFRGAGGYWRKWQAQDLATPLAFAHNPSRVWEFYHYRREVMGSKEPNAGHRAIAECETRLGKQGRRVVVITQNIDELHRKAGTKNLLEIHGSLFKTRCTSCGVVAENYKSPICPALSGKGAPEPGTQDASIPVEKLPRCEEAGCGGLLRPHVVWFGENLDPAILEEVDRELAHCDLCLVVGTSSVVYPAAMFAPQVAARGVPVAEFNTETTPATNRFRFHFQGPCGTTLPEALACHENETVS
PvdQ inh – blocks Pseudomonas aeruginosa PvdQ acylase activity; 0.063% of 340,000 active; purified PvdQ acylase, fluorescence plate reader; inhibition, % at 10 µM; AID 488965; in the data active means inhibition above about 30%, passing the limit was not always enough;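 further: 0% = vehicle neutral wells and 100% = reference inhibitor wells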
PglD DTNB – inhibitors of Campylobacter jejuni PglD acetyltransferase | purified PglD enzyme, DTNB colorimetric CoA detection | inhibition, % at 12.5 µM | 0.098% of 360,000 active | AID 602405; in the data active means inhibition above about 16%, passing the limit was not always enough
dFosB activator – activators of mouse delta FosB homodimer | purified delta FosB, TAMRA-CDK5 oligo fluorescence polarization; percent of positive-control signal above neutral wells | activation, % at 25 µM | 0.99% of 340,000 active | AID 493131;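 active means mean activation above about 17%, with every replicate also reaching it, limit read from the data, passing the limit was not always enough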
Target sequence (P13346 whole entry, looked up): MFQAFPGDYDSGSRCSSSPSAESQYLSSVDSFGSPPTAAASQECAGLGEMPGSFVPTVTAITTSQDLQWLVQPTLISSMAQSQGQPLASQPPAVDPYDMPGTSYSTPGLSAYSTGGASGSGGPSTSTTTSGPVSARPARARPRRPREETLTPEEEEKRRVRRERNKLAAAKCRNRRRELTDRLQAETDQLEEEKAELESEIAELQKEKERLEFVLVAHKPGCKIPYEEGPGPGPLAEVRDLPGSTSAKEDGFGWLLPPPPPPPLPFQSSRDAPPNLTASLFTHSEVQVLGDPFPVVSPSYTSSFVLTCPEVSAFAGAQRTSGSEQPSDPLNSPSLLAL
CDK5 p35 inh – blocks human CDK5/p35 kinase activity; inhibition, % at 10 µM; AID 488839; Q00535+Q15078; 0.01% of 330,000 active; Recombinant CDK5/p35, ADP-Glo luminescence, 60 min;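 active means highest replicate inhibition of at least 50% and at least 75% of replicates reaching 50%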;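 further: plate controls were DMSO neutral control for no effect and GW8510 at 10 µM for full effect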
FGF22 binding – shifts melting point of recombinant human FGF22 | Q9HCT0 | recombinant FGF22 thermal shift, SYPRO orange fluorescence; percent of sucrose octasulfate shift, DMSO zero | activity (Tm shift, normalised), % at 9.99 µM | 1.5% of 340,000 active | AID 651658;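 active means mean Tm shift, scaled 0 neutral to 100 positive control, at about 1.3% or above, every replicate too, limit read from the data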
The depositor's hits bear a star; x = no result shown; ! = not confirmed by another sample.

SMILES | SIRT5 block | PvdQ inh | PglD DTNB | dFosB activator | CDK5 p35 inh | FGF22 binding
CN1c2ccc(-c3ccccc3)cc2[C@H]2[C@H](CCN2C(=O)CN2CCOCC2)[C@H]1CO | 1 | x | -3 | x | x | 0
O=C(CCN1C(=O)/C(=C/c2cccs2)SC1=S)Nc1ccc(O)cc1 | -1 | -12 | -4 | 7 | 2 | 0
Nc1ccccc1SCc1ccccc1 | -2 | -5 | 0 | 3 | 1 | 43*
CCN(CC)CCN(C(=O)CCS(=O)(=O)c1ccccc1)c1nc2cc(OC)c(OC)cc2s1 | 1 | -12 | 0 | -5 | 2 | 0
C=CCN(c1ccccc1)S(=O)(=O)c1cccc(C(=O)NCc2ccncc2)c1 | 5 | -15 | x | -11 | -1 | 0
C[C@@H]1CN([C@H](C)CO)C(=O)c2cc(NC(=O)Nc3ccc(F)cc3)ccc2O[C@@H](C)CCCCO[C@@H]1CN(C)C(=O)c1ccccc1 | 4 | x | 8 | x | x | 1.4*
COc1nccnc1NS(=O)(=O)c1ccc(NC(=O)c2cccc(C)c2)cc1 | -1 | 2 | x | 3 | 0 | 43*
CS(=O)(=O)N1[C@@H](CO)[C@@H](c2ccccc2)C12CN(C(=O)c1ccccc1F)C2 | 19* | x | x | x | x | 0
CCOC(=O)N1CCN(S(=O)(=O)c2c(C)nc3scc(C)n3c2=O)CC1 | 31* | -8 | 3 | -3 | x | 0
Cc1ccc(S(=O)(=O)N2C[C@]3(O)C[C@@H]4C(=O)N(c5ccccc5)C(=O)[C@@H]4C[C@]3(OC(=O)Nc3cccs3)C2)cc1 | x | x | -1 | x | x | 43*
C[C@@H]1CN([C@H](C)CO)S(=O)(=O)c2ccc(C#Cc3ccc(F)cc3)cc2O[C@H]1CN(C)S(=O)(=O)c1ccc(F)cc1 | 26* | x | -4 | x | x | 0
O=C(CN1CCCCC1)NC(=O)NC1CCCC1 | 3 | -19 | x | 8 | -1 | 43*
CC(C)(C)OC(=O)N1CCC[C@H]1C(=O)NCc1ccc(Cl)cc1Cl | -4 | -9 | x | -4 | 1 | 65*
CCCNS(=O)(=O)c1cc(Cl)ccc1OC | 13 | -2 | x | 4 | 4 | 0
COc1ccc(S(=O)(=O)N(C)C[C@H]2OCCCC[C@@H](C)Oc3ccc(NS(=O)(=O)c4ccc(F)cc4)cc3C(=O)N([C@H](C)CO)C[C@H]2C)cc1 | 20* | x | 1 | x | x | 0
Cc1ccc(C(NC(=O)c2ccccc2)C(Cl)Cl)cc1 (stereo not drawn) | 0 | -6 | -1 | -6 | 0 | 0
CCN1/C(=C/c2ccc3cc(C)ccc3[n+]2CC)Sc2ccccc21 | 6 | -6 | x | 52* | 2 | 0
COCC#Cc1ccc2c(c1)O[C@@H](CN(C)CC1CCCC1)[C@H](C)CN([C@@H](C)CO)S2(=O)=O | 24* | x | -1 | x | x | 0
CC(=O)Nc1ccc(NC(=O)c2cc(-c3cc(C)cc(C)c3O)n[nH]2)cc1 | -2 | -19 | 9 | 22* | 0 | 0
Cc1ccc(S(=O)(=O)N2[C@@H](c3ccc(C(C)(C)C)cc3)C(C(=O)O)=CC[C@H]2c2ccc(Cl)c(Cl)c2)cc1 | 16* | 3 | -1 | -9 | 0 | 0
C[C@@H]1CN([C@@H](C)CO)C(=O)c2cc(NC(=O)CCC(F)(F)F)ccc2O[C@@H](C)CCCCO[C@@H]1CN(C)S(=O)(=O)c1ccccc1 | 1 | x | -1 | x | x | 0
C/C(=N\NC(=S)Nc1ccc(F)cc1)c1ccc2c(c1)OCCO2 | -1 | 8 | 5 | -8 | -1 | 0
COc1cc(/C=N/NC(=O)c2ccncc2)ccc1OC(=O)c1cccc(Br)c1 | -3 | 5 | 0 | -1 | 0 | 0
Cc1ccc(Cn2nnc(C(=O)Nc3cc(C)ccc3C)c2N)cc1 | x | -11 | -5 | -4 | 0 | x
CC(=O)N1CCCCN2[C@@H](CO)[C@H](c3ccc(Br)cc3)[C@@H]2C1 | 17* | x | 1 | x | x | 1
SMILES | SIRT5 block | PvdQ inh | PglD DTNB | dFosB activator | CDK5 p35 inh | FGF22 binding
C[C@H](CO)N1C[C@H](C)[C@H](CN(C)Cc2ccccc2)Oc2ccc(NC(=O)C3CC3)cc2C1=O | 0 | x | -10 | x | x | 0
CC(=O)c1ccc(NC(=S)N2CCN(C(=S)Nc3ccc(C(C)=O)cc3)C(C)C2)cc1 (stereo not drawn) | 4 | -10 | x | 15 | 0 | 0
CC(=O)N(C)C[C@H]1Oc2cc(-c3ccncc3)ccc2S(=O)(=O)N([C@@H](C)CO)C[C@H]1C | -2 | x | 1 | x | x | 0
CN(C(=O)CC1C(=O)NCCN1Cc1ccccc1C(F)(F)F)C1CCOCC1 (stereo not drawn) | 32* | 1 | -5 | -3 | 2 | 0
C[C@@H]1CN([C@H](C)CO)C(=O)c2cc(-c3ccncc3)cnc2O[C@H]1CN(C)C(=O)NC1CCCC1 | -7 | x | -2 | x | x | 0
O=[N+]([O-])c1ccccc1CN1CCN(c2ncccn2)CC1 | 4 | -4 | -2 | 3 | -2 | 0
O=C(NNC(=S)NC(=O)c1cccs1)c1cccnc1 | 17* | -12 | x | -3 | -1 | 0
C[C@H](CO)N1C[C@H](C)[C@@H](CN(C)C(=O)NC2CCCC2)Oc2cc(-c3cncnc3)ccc2S1(=O)=O | -1 | x | -1 | x | x | 0
CCCC(=O)Nc1ccc2c(c1)OC[C@@H](C)N(C(=O)c1ccncc1)C[C@H](C)[C@@H](OC)CN(C)C2=O | 8 | x | 1 | x | x | 0
Cc1noc(C)c1NC(=O)N(C)C[C@H]1Oc2c(NC(=O)c3nc4ccccc4s3)cccc2C(=O)N([C@H](C)CO)C[C@@H]1C | 0 | x | -2 | x | x | 0
C[C@H]1CN([C@@H](C)CO)C(=O)Cc2cc(N(C)C)ccc2O[C@@H]1CN(C)C | -1 | x | -3 | x | x | 0
CC1CCC(C(C)C)C(OC(=O)Cn2c(-c3ccccc3)[n+](C)c3ccccc32)C1 (stereo not drawn) | 19*! | -4 | 2 | 0 | -1 | 0
O=C(NCc1ccc(Cl)nc1)c1ccc2sc([C@@H]3O[C@H](CO)[C@H](O)[C@H](O)[C@H]3O)nc2c1 | 17* | x | 2 | x | x | 0
O=C1/C(=C\c2cc([N+](=O)[O-])ccc2O)SC(=S)N1Cc1ccc(Cl)cc1 | 16* | 0 | 0 | -2 | -1 | 0
CCCN(C)C[C@@H]1Oc2cc(C#CC3(O)CCCC3)ccc2S(=O)(=O)N([C@H](C)CO)C[C@@H]1C | 6.2* | x | -1 | x | x | 0
CCCc1c(C(=O)N/N=C/C(C)=C/c2ccccc2)nnn1-c1nonc1N | 0 | -6 | -4 | -8 | 2 | 0
N#CC1=C(N)C(C#N)(C#N)C(c2ccncc2)C2CN(C(=O)OCc3ccccc3)CC=C12 (stereo not drawn) | x | -13 | 5 | 7 | -3 | x
C[C@H]1CN([C@@H](C)CO)C(=O)c2cc(C#CC3CCCCC3)cnc2O[C@H]1CN(C)Cc1cccnc1 | 1 | x | 1 | x | x | 0
CN(C)c1ncc(S(=O)(=O)c2ccccc2)c(N)n1 | 0 | 9 | -14 | 4 | -1 | 44*
O=C(C[C@@H]1CC[C@@H]2[C@H](COC[C@H](O)CN2S(=O)(=O)c2ccccc2)O1)Nc1ccc(-c2ccccc2)cc1 | 4 | x | 0 | x | x | 0
COc1cc(OC)cc(-c2nc3ccccc3c(=O)n2OC(=O)c2ccc(Br)cc2)c1 | 2 | -1 | x | 2 | -1 | 1.7*
